Measurements published in ChEMBL document CHEMBL1961873, “Compounds: GSK PKIS; Assays: Nanosyn kinase panel” (2012).

What was measured:
[1] = target: T1, Muscle, skeletal receptor tyrosine-protein kinase (Homo sapiens) (UniProt O15146); conditions: at 1 µM;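 also: reported value is the mean percent inhibition of MuSK kinase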
T1 sequence (whole entry): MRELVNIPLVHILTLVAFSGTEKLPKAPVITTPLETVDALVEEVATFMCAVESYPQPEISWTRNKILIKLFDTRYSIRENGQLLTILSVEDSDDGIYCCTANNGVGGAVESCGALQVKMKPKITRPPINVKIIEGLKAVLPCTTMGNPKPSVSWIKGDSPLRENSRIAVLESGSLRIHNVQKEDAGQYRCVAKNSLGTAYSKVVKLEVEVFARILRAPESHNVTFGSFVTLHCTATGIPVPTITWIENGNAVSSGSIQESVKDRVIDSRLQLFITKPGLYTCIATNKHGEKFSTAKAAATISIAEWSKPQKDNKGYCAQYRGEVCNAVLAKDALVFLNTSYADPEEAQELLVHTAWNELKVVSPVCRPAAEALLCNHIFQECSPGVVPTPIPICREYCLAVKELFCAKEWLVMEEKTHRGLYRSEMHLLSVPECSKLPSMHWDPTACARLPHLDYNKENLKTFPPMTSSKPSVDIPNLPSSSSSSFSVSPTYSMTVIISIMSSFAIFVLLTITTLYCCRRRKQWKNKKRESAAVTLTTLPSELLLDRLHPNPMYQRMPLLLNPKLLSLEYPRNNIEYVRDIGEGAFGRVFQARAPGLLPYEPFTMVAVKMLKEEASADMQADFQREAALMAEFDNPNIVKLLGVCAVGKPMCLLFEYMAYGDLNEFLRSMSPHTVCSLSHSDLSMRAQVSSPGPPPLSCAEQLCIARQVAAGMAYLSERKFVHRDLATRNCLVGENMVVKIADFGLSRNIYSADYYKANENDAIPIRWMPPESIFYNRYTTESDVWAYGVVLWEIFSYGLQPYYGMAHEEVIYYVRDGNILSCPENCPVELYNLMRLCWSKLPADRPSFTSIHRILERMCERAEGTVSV

[2] = target: Platelet-derived growth factor receptor alpha (Homo sapiens) (UniProt P16234); conditions: at 0.1 µM
Sequence of Platelet-derived growth factor receptor alpha (Homo sapiens) (P16234 whole entry): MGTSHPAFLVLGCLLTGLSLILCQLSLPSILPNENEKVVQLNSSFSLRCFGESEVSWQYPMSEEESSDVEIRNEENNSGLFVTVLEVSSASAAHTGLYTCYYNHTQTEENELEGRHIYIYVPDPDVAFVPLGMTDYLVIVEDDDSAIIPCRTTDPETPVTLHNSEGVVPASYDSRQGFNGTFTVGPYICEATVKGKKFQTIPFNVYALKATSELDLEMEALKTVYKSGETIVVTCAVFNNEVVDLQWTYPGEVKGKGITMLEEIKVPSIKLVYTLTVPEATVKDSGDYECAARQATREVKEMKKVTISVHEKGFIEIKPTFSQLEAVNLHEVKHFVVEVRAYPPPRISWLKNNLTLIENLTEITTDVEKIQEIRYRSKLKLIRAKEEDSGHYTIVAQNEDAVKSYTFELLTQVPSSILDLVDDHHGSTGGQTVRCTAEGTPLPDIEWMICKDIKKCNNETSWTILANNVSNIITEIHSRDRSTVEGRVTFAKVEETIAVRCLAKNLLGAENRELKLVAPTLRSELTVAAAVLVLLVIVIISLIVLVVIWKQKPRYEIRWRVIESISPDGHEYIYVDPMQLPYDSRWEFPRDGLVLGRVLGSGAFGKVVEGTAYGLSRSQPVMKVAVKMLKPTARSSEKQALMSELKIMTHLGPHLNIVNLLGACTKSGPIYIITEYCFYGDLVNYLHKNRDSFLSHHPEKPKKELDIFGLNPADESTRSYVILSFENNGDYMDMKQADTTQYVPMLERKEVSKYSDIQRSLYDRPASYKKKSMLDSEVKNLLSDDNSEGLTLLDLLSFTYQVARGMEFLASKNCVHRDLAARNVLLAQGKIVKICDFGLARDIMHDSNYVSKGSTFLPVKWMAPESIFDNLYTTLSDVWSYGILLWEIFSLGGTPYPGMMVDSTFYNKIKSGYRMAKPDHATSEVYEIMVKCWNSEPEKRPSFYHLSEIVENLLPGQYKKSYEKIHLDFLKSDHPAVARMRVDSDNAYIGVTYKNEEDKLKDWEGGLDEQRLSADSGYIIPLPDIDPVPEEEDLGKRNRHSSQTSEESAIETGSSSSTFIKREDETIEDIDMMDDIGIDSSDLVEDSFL

[3] = target: Platelet-derived growth factor receptor alpha (Homo sapiens) (UniProt P16234); conditions: at 1 µM
[4] = system: Platelet-derived growth factor receptor alpha (Homo sapiens), P16234 [D842V]; conditions: at 0.1 µM
Sequence of Platelet-derived growth factor receptor alpha (Homo sapiens), P16234 [D842V] (P16234 whole entry D842V): as the sequence (P16234 whole entry) above, with D842V counted along it

[5] = system: Platelet-derived growth factor receptor alpha (Homo sapiens), P16234 [D842V]; conditions: at 1 µM
[6] = system: Platelet-derived growth factor receptor alpha (Homo sapiens), P16234 [T674I]; conditions: at 0.1 µM
Sequence of Platelet-derived growth factor receptor alpha (Homo sapiens), P16234 [T674I] (P16234 whole entry T674I): as the sequence (P16234 whole entry) above, with T674I counted along it

[7] = system: Platelet-derived growth factor receptor alpha (Homo sapiens), P16234 [T674I]; conditions: at 1 µM
[8] = system: Platelet-derived growth factor receptor alpha (Homo sapiens), P16234 [V561D]; conditions: at 0.1 µM
Sequence of Platelet-derived growth factor receptor alpha (Homo sapiens), P16234 [V561D] (P16234 whole entry V561D): as the sequence (P16234 whole entry) above, with V561D counted along it

[9] = system: Platelet-derived growth factor receptor alpha (Homo sapiens), P16234 [V561D]; conditions: at 1 µM
[10] = target: Platelet-derived growth factor receptor beta (Homo sapiens) (UniProt P09619); conditions: at 0.1 µM;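 also: reported value is the mean percent inhibition of the kinase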
Sequence of Platelet-derived growth factor receptor beta (Homo sapiens) (P09619 whole entry): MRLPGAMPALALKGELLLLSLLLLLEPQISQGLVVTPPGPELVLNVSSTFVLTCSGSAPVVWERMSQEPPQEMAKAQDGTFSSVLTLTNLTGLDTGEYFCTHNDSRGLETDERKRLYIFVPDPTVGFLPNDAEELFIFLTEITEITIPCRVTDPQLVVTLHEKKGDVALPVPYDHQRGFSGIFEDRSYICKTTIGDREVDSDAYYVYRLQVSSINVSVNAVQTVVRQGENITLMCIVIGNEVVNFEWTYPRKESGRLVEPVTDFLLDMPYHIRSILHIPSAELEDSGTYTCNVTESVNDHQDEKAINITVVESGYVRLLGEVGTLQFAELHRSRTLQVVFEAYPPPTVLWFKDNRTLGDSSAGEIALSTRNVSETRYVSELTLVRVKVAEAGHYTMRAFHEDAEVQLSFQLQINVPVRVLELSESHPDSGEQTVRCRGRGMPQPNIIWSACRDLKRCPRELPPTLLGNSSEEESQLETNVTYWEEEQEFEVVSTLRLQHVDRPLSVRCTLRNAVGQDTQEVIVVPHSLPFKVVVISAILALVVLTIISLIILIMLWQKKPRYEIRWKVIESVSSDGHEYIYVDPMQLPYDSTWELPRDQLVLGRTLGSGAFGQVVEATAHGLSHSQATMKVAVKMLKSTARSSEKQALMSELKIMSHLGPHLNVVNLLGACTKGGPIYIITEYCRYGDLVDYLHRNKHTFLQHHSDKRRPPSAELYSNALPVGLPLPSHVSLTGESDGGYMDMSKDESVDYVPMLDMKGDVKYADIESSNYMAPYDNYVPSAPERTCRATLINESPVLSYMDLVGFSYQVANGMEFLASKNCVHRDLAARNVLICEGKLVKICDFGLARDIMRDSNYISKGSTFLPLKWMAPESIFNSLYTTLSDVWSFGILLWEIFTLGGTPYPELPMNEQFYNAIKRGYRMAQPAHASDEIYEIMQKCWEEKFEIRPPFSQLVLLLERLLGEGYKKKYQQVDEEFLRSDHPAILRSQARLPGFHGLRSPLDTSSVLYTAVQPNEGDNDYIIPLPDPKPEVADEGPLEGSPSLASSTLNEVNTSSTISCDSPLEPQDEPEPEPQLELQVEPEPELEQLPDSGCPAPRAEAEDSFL

SMILES | inhibition [1] [%] | inhibition [2] [%] | inhibition [3] [%] | inhibition [4] [%] | inhibition [5] [%] | inhibition [6] [%] | inhibition [7] [%] | inhibition [8] [%] | inhibition [9] [%] | inhibition [10] [%]
COc1cc(C=NNc2ncnc3c2cnn3Cc2ccccc2)ccc1O | 17.2 | 9.07 | 43.3 | 6.24 | 42.1 | -1.14 | 1.46 | 6.77 | 34.3 | 6.26
CCn1c(-c2nonc2N)nc2c(C#CC(C)(C)O)nc(O[C@@H](CN)c3ccccc3)cc21 | 1.93 | 32 | 70.5 | 49.8 | 89.5 | 34.5 | 86.8 | 29.6 | 79.3 | 50.3
NS(=O)(=O)c1ccc(N/C=C2\C(=O)Nc3ccc4ncsc4c32)cc1 | 51.2 | 54.4 | 86.9 | 55.5 | 91.5 | 15.1 | 60.9 | 48.2 | 90.9 | 56.5
Cc1cc(-c2ccco2)cc(C)c1/C=C/c1cncc(-c2nn[nH]n2)c1 | -4.43 | 5.56 | 9.36 | 3.41 | 3.27 | 2.56 | 3.42 | 2.25 | 7 | 0.05
COc1cccc(-n2ncc3c(N/N=C/c4ccncc4)ncnc32)c1 | 45.6 | 43 | 79.5 | 44.4 | 87.3 | 25.4 | 82.4 | 40.4 | 84.7 | 45
NS(=O)(=O)c1ccc(-c2ccc3c(NC(=O)C4CC4)n[nH]c3c2)cc1 | 8.82 | 5.05 | 15.1 | 1.45 | 5.77 | 2.04 | 1.43 | -0.07 | 8.8 | 6.55
Nc1nonc1-c1nc2cnccc2n1C1CCCCC1 | 3.94 | 3.7 | 18.1 | 2.4 | 16.9 | 1.78 | 19.5 | 2.95 | 14.4 | 4.64
COc1cc2c(cc1Nc1nc(Nc3ccsc3C(N)=O)c3cc[nH]c3n1)N(C(=O)CN(C)C)CCC2 | 28.6 | 11.4 | 26.1 | 2.44 | 3.25 | 1.93 | 2.94 | 3.24 | 13.9 | 10.4
CCn1c(-c2nonc2N)nc2c(C#CC(C)(C)O)ncc(OCC3CCNCC3)c21 | 3.71 | 9.32 | 28.6 | 4.23 | 34.4 | 7.44 | 29.9 | 5.4 | 16.6 | 12.1
NC(=O)c1sc(-n2cnc3cc(C(F)(F)F)ccc32)cc1OCc1ccccc1Br | -0.86 | 7.64 | 6.52 | 4.16 | 5.38 | 3.44 | 2.59 | 3.5 | 4.58 | 3.03
CCn1c(-c2nonc2N)nc2c(C#CC(C)(C)O)ncc(OC[C@@H]3CCCN3)c21 | -3.74 | 5.65 | 24.4 | 7.78 | 44.4 | 4.92 | 26.6 | 2.28 | 22.3 | 8.36
COc1cccc(COc2cc(-n3cnc4ccccc43)sc2C(N)=O)c1 | -3.86 | 4.14 | 14.5 | 0.88 | 6.81 | 1.86 | -0.65 | 0.87 | 5.54 | 0.6
Fc1ccc(-c2ncn(C3CCNCC3)c2-c2ccnc(Oc3ccccc3)n2)cc1 | -0.77 | 5.35 | 9.51 | 2.07 | 4 | 1.52 | 5.42 | 2.95 | 5.32 | 3.81
CCn1c(-c2nonc2N)nc2c(C#CCN)ncc(OCCCN)c21 | 12.2 | 7.42 | 11.7 | 0.26 | 8.54 | 2.16 | 5.96 | 4.02 | 3.51 | 9.08
